From PubChem BioAssay (NCI)
“And” between values parts separate entries of the source, which are not always exact repeats. Equal entries are not always repeated. Compounds without any hit were thinned out: in the full panel of roughly 83,000, 20% have a hit.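 96-well plates, one dose, 48 hours. Percent growth reported; active if below 10.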 Values without a mark were called inactive. The source made the active and inactive calls.

system: MDA-MB-468 breast; assay: NCI-60 one-dose screen, 48 h (100 = growth as untreated, 0 = no growth, -100 = all killed); conditions: 10 µM unless noted

Question: For `Cn1cc2c(c1)-c1c(sc3nc(-c4ccc(NC(=O)Nc5cc(C(C)(C)C)on5)cc4)cn13)CC2`, which growth is on record?
Answer: 68.8%

Question: Which growth does the source give for `NC(=O)c1cccc(N2Cc3ccccc3OC3=C2C(=O)c2c(O)ccc(O)c2C3=O)c1` here?
Answer: -21.4% (active)

Question: With `COc1cc(/C=N/NC(=S)NNC(=S)NC2CCCCC2)cc(OC)c1OC` as the molecule, how does the growth read?
Answer: 94.2%

Question: How did the growth turn out when `COc1cc(NCCC2CCCCN2)c2ncccc2c1OC` (stereo not given) was run?
Answer: 73.8%

Question: `Cc1nccc2c3ccc(OCc4cn(Cc5ccc(Br)cc5)nn4)cc3n(CCCc3ccccc3)c12` was tested. Which growth did it give?
Answer: 93.4%

Question: For `C=CCn1c(SCC(=O)Nc2ccc(C(=O)/C=C/c3cc(OC)c(OC)c(OC)c3)cc2)nnc1-c1ccc(Cl)cc1`, which growth is on record?
Answer: 2.35% (active)

Question: With `COc1ccc2sc(N(Cc3cccnc3)C(=O)c3ccc(C#N)cc3)nc2c1` as the molecule, how does the growth read?
Answer: 73%

Question: How did the growth turn out when `CCNC(=O)Oc1ccc(/C(=C(\C)c2ccccc2)c2ccc(OCCN3CCCCC3)cc2)cc1` was run?
Answer: 76.6%

Question: With `Nc1cc(N)c2cccnc2c1O` as the molecule, how does the growth read?
Answer: 48.2%

Question: How did the growth turn out when `CCOC(=O)C1=C(N)Oc2c(sc3c(C)cccc23)C1c1ccc(OC)cc1` (stereo not given) was run?
Answer: 0.934% (active)

Question: Which growth does the source give for `O=C(CSc1nc2ccccc2c(=O)n1-c1ccccc1)Nc1ccc(S(=O)(=O)Nc2nccs2)cc1` here?
Answer: 56.4%

Question: `C=C(C)[C@@H]1CC[C@]2(C(=O)N3CCN(C)CC3)CC[C@]3(C)[C@H](CC[C@@H]4[C@@](C)(CCC(=O)O)[C@H](C(=C)C)CC[C@]43C)[C@@H]12` was tested. Which growth did it give?
Answer: 90.1%

Question: For `COc1ccc2c(c1)N(CCO)C1=C(C(=O)OC1)C2c1ccc(OC)c(OC)c1` (stereo not given), which growth is on record?
Answer: 0.0938% (active)

Question: `O=[N+]([O-])c1c(O)c(CNCCCO)cc(CNCCCO)c1O` was tested. Which growth did it give?
Answer: 108%

Question: With `CCOC(=O)C1=C(CCl)N(C)C(=O)NC1c1ccc2c(c1)OCO2` (stereo not given) as the molecule, how does the growth read?
Answer: 24.1%

Question: With `O=C1CC2(O)CSc3nc(=O)cc(n32)N1` (stereo not given) as the molecule, how does the growth read?
Answer: 109%

Question: Which growth does the source give for `O=C(Nc1ccc(OS(=O)(=O)c2ccc(F)cc2)cc1)C1CCCCCC1` here?
Answer: 102%

Question: How did the growth turn out when `CCCCCCCCCCN1CC2CCCCC2C1` (stereo not given) was run?
Answer: 54.7%

Question: With `CCN(CC)CCOc1ccc(C(=O)/C=C\c2ccc(Cl)cc2Cl)cc1` as the molecule, how does the growth read?
Answer: 39.8%

Question: How did the growth turn out when `COc1cc(C2CC(c3cc(Cl)c(C)cc3O)=NN2c2ccc(S(N)(=O)=O)cc2)cc(OC)c1OC` (stereo not given) was run?
Answer: 22.7%

Question: Which growth does the source give for `COc1ccc(NCc2cn(-c3ccc(C(=O)O)cc3)nc2-c2cc(C(F)(F)F)cc(C(F)(F)F)c2)cc1` here?
Answer: 112%

Question: With `CCOC(=O)CNC(=O)C1(NC(=O)CNC(=O)OCc2ccccc2)CCCC1` as the molecule, how does the growth read?
Answer: 131%

Question: How did the growth turn out when `O=CN1N=C(c2ccc(Cl)cc2)CC1c1cccc(Nc2ccnc3cc(C(F)(F)F)ccc23)c1` (stereo not given) was run?
Answer: 32.9%

Question: How did the growth turn out when `COc1ccc2c(c1)oc1c3[nH]c4ccccc4c3c3c(c21)C(=O)N(O)C3=O` was run?
Answer: -17.7% (active)

Question: `O=C(NNc1nc2cc(F)ccc2n2c(CN3CCC(O)C3)ccc12)c1cnccn1` (stereo not given) was tested. Which growth did it give?
Answer: -17.3% (active)

Question: `Cc1ccc(S(=O)(=O)n2cc(CNc3ccc(N4CCOCC4=O)cc3)c3ccccc32)cc1` was tested. Which growth did it give?
Answer: -9.46% (active)

Question: Which growth does the source give for `CN1CCN(CC(=O)Nc2nc(-c3cccc(NS(=O)(=O)c4cccc5c(N(C)C)cccc45)c3)cs2)CC1` here?
Answer: 38.7%

Question: `O=C(Nc1ccc(-n2ccc3c(NC(=O)c4ccccc4)nccc32)cc1)c1cccc(C(F)(F)F)c1` was tested. Which growth did it give?
Answer: 16.8%

Question: How did the growth turn out when `Clc1cc(Br)ccc1-c1ccc(CNCC2CCNCC2)o1` was run?
Answer: 21.2%

Question: `Cc1ccc(NS(=O)(=O)c2ccc(C)cc2)cc1` was tested. Which growth did it give?
Answer: 94.4% and 87.3%

Question: Which growth does the source give for `N#Cc1cccc(C2C3=C(COC3=O)N(CCO)c3cc4c(cc32)CCC4)c1` (stereo not given) here?
Answer: 3.97% (active)

Question: `COc1ccc(/C(=C2\O[C@@H]([C@H]3COC(C)(C)O3)[C@H]3OC(C)(C)O[C@@H]23)c2cc(OC)c(OC)c(OC)c2)cc1O` was tested. Which growth did it give?
Answer: 96.4%

Question: With `Nc1nc(N)c2cc(NCc3ccc(Cl)c(Cl)c3)ccc2n1` as the molecule, how does the growth read?
Answer: -84.7% (active)

Question: With `[2H]c1nc(=Nc2cc(NC(=O)C=C)c(N(C)CCN(C)C)cc2OC)[nH]c(-c2cn(C([2H])([2H])[2H])c3ccccc23)c1[2H]` as the molecule, how does the growth read?
Answer: -9.46% (active)

Question: `COc1ccc(S(=O)(=O)Nc2c(/C=C\c3cc(OC)c(OC)c(OC)c3)ccc(OC)c2O)cc1` was tested. Which growth did it give?
Answer: 10.9%

Question: For `O=C(Nc1ccc2ncsc2c1)c1csc(Nc2ccc3[nH]ncc3c2)n1`, which growth is on record?
Answer: 35.6%

Question: With `CCOC(=O)c1cc(C(=O)c2ccc(Br)cc2)n2ccc(/C=C/c3cc[n+](CC(=O)c4ccc(OC)cc4)cc3)cc12` as the molecule, how does the growth read?
Answer: 66.4%

Question: `CCCNc1nc(SC)nc(-c2cccc(N)c2)c1C#N` was tested. Which growth did it give?
Answer: 114%

Question: `COc1cccc(-c2nn(-c3ccccc3)cc2-c2ccnc(NCCNS(=O)(=O)c3ccc(Cl)cc3)c2)c1` was tested. Which growth did it give?
Answer: 16.9%

Question: Which growth does the source give for `COc1ccc(Nc2cc(Cl)ccc2C(=O)O)cn1` here?
Answer: 95.8%
